From PubChem
LANA DNA inh: inhibitors of KSHV C-LANA binding to DNA, primary screen, biochemical, fluorescence polarization, FAM-LBS DNA, MBP-C-LANA, single point; Kaposi's sarcoma herpesvirus LANA C-terminal domain (residues 932-1162) DNA binding; inhibition, % at 9 µM; 340,000 compounds, 0.078% hits;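 active = highest replicate inhibition at or above 60% at 9 µM, even if other replicates fall short; inactive = all replicates below 60% inhibition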;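 also: 0% = neutral control wells and 100% = 4 µM acridine orange control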
Keap1-Nrf2 PPI: Keap1-Nrf2 protein-protein interaction inhibitors, primary screen, biochemical, fluorescence polarization, single point | inhibition, % at 9.4 µM | Keap1 Kelch-Nrf2 peptide fluorescence polarization, 1536-well | Kelch-like ECH-associated protein 1 (Homo sapiens), Q14145 | AID 504523, 2011 | 340,000 compounds, 0.15% hits; in the data active = inhibition above about 12%;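 also: human Keap1 Kelch domain with fluorescein labeled Nrf2 9mer peptide probe; 0% = neutral control wells and 100% = peptide positive control; higher means more block of Keap1 binding to Nrf2 peptide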
HDAC3 inh: HDAC3 deacetylase inhibitors, primary screen, biochemical, fluorescence, cell-free homogeneous; Histone deacetylase 3 (Homo sapiens), O15379; recombinant HDAC3, fluorogenic peptide/trypsin coupled; inhibition, % at 8.3 µM; 320,000 compounds, 0.15% hits; in the data active = inhibition above about 26%, passing the limit was not always enough
NSD2 HMT inh: NSD2 histone methyltransferase inhibitors, primary screen, biochemical, AlphaScreen, single concentration, set 2; Histone-lysine N-methyltransferase NSD2 (Homo sapiens), O96028; NSD2 peptide methylation, 120 min; inhibition, % at 12.5 µM; 310,000 compounds, 0.54% hits; AID 743445, 2014; in the data active = inhibition above about 50%
Target sequence (O96028 whole entry, looked up): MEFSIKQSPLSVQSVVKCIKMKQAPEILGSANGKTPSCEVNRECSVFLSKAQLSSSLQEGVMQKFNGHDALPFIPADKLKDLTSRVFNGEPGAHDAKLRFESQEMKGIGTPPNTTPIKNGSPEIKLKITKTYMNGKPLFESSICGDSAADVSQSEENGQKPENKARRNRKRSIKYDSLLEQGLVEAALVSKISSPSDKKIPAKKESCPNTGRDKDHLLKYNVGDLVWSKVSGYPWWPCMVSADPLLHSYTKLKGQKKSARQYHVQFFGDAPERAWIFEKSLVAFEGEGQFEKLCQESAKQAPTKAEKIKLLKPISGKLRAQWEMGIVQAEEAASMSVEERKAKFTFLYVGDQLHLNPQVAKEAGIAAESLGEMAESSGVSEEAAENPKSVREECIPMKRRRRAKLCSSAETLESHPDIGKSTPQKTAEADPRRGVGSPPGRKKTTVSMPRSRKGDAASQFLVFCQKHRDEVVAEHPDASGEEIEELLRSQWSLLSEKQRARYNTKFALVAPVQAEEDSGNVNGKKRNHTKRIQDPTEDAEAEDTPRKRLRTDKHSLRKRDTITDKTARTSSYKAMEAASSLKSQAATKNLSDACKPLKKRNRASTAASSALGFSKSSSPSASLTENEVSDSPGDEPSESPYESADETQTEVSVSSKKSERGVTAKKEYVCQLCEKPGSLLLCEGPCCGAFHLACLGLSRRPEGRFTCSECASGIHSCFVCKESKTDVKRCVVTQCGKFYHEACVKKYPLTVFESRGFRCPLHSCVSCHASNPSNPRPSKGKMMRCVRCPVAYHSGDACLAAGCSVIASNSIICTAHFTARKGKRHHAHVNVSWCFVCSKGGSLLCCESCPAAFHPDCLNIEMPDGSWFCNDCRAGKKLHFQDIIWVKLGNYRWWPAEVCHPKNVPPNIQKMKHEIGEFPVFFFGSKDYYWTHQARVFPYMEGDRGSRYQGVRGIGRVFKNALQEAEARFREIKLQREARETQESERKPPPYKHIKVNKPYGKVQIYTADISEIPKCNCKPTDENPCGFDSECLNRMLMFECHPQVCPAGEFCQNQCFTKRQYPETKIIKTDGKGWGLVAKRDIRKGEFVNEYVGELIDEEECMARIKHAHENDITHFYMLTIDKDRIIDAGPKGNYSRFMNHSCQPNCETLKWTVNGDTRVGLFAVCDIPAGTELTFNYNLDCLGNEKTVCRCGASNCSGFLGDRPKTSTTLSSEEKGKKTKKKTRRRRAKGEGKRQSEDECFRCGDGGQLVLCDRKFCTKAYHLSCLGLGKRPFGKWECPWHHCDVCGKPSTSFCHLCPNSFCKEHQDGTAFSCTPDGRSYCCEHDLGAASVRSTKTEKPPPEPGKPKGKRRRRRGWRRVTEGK
Casp6 inh: human caspase-6 inhibitors, primary screen, biochemical, VEID-R110 fluorescence, single point, set 2. P55212. purified caspase-6, Z-VEID-R110 cleavage fluorescence. inhibition, % at 12.5 µM. 350,000 compounds, 0.53% hits;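 active = mean inhibition across replicates at least about 35%, with every replicate also reaching that limit, limit read from the data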;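 also: 0% = median of neutral control wells and 100% = no fluorescence left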
N-glyco inh: increase of ERlucT glycosylation luciferase signal, primary screen, N-linked glycosylation inhibitor project, D54 ERlucT cells, luminescence, set 2 | 360,000 compounds, 0.23% hits | D54 ERlucT glycosylation luciferase reporter, 24 h; percent of 100 nM tunicamycin response | reporter increase, % at 12.5 µM | AID 588692, 2011;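 active = mean luciferase reporter signal, scaled so untreated is 0 and the glycosylation-blocking control 100, at or above a set limit in every replicate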;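 also: luciferase carries N-glycosylation sites so blocking glycosylation raises the light; 0% = median of neutral control wells and 100% = median of 100 nM tunicamycin wells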
* hit, by the source's call; / = no result given. An excerpt weighted towards active compounds, which were near 1.1% of everything screened.

SMILES | LANA DNA inh | Keap1-Nrf2 PPI | HDAC3 inh | NSD2 HMT inh | Casp6 inh | N-glyco inh
O=c1[nH]c(=O)n([C@H]2C[C@H](O)[C@@H](CO)O2)cc1F | 2 | -4 | 0 | / | -6 | -2
O=C(N/N=C/C=C/c1ccco1)c1ccccc1Cl | 2 | 1 | 5 | 15 | 49* | 3
O=C(Nc1cccc(F)c1)c1cc(S(=O)(=O)N2CCOCC2)ccc1N1CCCC1 | 0 | 3 | -1 | 3 | / | 28*
CCOC(=O)c1ccc(-c2ccc(/C=N/NC(=O)CN(c3ccccc3Cl)S(C)(=O)=O)o2)cc1 | -1 | -3 | -2 | 0 | / | -2
Cc1cc(-n2nnc3ccccc32)nc2ccccc12 | 1 | 0 | -5 | 36 | 55* | 3
COc1cc2c(cc1OC)C(=O)N1[C@H]3c4cc(Cl)ccc4OC[C@@H]3[C@H](c3ccccc3)[C@]1(C)C(=O)N2 | -1 | 0 | 2 | / | 1 | 45*
COc1ccc(/C(C)=N/Nc2nc3ccccc3n3cnnc23)cc1OC | / | / | 6 | 6 | 4 | /
CCCN1[C@H](C(=O)OC)[C@@H](CO)[C@@H]2Cn3c(ccc(-c4ccccc4)c3=O)[C@@H]21 | / | / | / | / | 1 | /
COC(=O)c1ccc2c(=O)n(Cc3ccco3)c(SCC(=O)Nc3cc(C)on3)nc2c1 | 0 | -3 | -4 | / | 3 | 62*
Cc1noc(C)c1S(=O)(=O)Nc1cccc2c1O[C@@H](CN(C)C(=O)Nc1ccccc1)[C@@H](C)CN([C@H](C)CO)C2=O | / | / | / | / | -2 | /
Cc1cc(C)c(S(=O)(=O)/N=C2\C=C(Nc3ccc(C(=O)O)cc3)C(=O)c3ccccc32)c(C)c1 | 10 | 0 | 4 | / | -3 | -4
O=C(NCCN1CCCC1)c1ccccc1Cl | -1 | -3 | 3 | -1 | -71 | 1
COc1ccc(C2CC(O)(c3ccccc3)Oc3cc(OC)c(OC)c(OC)c32)cc1 (stereo unspecified) | 2 | 4 | 41* | / | 1 | 3
CC(=O)N1CC=C2C(C#N)=C(N)C(C#N)(C#N)C(CCc3ccccc3)C2C1 (stereo unspecified) | 0 | -10 | -9 | 5 | / | 0
CCOC(=O)N1CCc2cc(OC)c(OC)c3c2c1cc1cc(OC)c(OC)cc13 | 1 | -1 | / | 12 | 19 | 26*
COc1ccc(NC(=S)Nc2ccc3nc(C)c(C)nc3c2)cc1 | 0 | -4 | -1 | 25 | / | -1
CCOC(=O)c1c(NC(=O)/C=C/C(=O)O)sc(C)c1-c1ccc(C(C)(C)C)cc1 | 11 | 1 | 17 | 69* | 42* | 14
O=C(COC(=O)Cc1ccc(Cl)cc1)NCc1ccco1 | 8 | -1 | -4 | 8 | 42* | 0
CO[C@@H]1CC[C@H]2CCOc3ccc(C#N)cc3C(=O)N(C)C[C@@H](OC)[C@H](C)C(=O)N(C)C[C@@H]1O2 | / | / | / | / | 1 | /
Cc1ccc(CCNC(=O)C2CCN(S(=O)(=O)c3ccc4nc5c(c(C(=O)O)c4c3)CCCC5)CC2)cc1 | 1 | 2 | 3 | -1 | 62* | 0
O=C(O)c1cc(Cl)ccc1-c1ccc(/C=C/c2cc(C(F)(F)F)[nH]c(=O)n2)o1 | -11 | -284 | 2 | 47 | 45* | 2
CC(=O)Nc1cccc2cc(S(=O)(=O)O)ccc12 | / | / | / | 5 | 44* | 5
CCCN(C)C[C@H]1OCCCC[C@H](C)Oc2ccc(NS(=O)(=O)c3ccc(OC)cc3)cc2C(=O)N([C@@H](C)CO)C[C@H]1C | / | / | / | / | -4 | /
Cc1ncc(CO)c2c1Oc1nc(-c3ccccc3)nc(SCC(=O)N3CCCCC3)c1C2 | -1 | -1 | 6 | 11 | 5 | 1
O=C(C[C@@H]1C[C@@H]2c3cc(NS(=O)(=O)c4ccc(F)cc4)ccc3O[C@@H]2[C@H](CO)O1)NC1CCCC1 | / | / | / | / | -2 | /
SMILES | LANA DNA inh | Keap1-Nrf2 PPI | HDAC3 inh | NSD2 HMT inh | Casp6 inh | N-glyco inh
C[C@H](CO)N1C[C@H](C)[C@H](CN(C)S(=O)(=O)c2cn(C)cn2)Oc2ccc(NC(=O)c3ccncc3)cc2C1=O | / | / | / | / | -1 | /
O=C(/C(=C\c1ccccc1)c1nc2ccccc2[nH]1)c1ccc(Cl)cc1 | 1 | 4 | / | 0 | / | 34*
Cc1noc(C)c1S(=O)(=O)Nc1ccc2c(c1)CC(=O)N([C@H](C)CO)C[C@@H](C)[C@H](CN(C)C(=O)NC1CCCCC1)O2 | / | / | / | / | -3 | /
CC(C)NC(=O)N[C@@H]1CC[C@@H](CCn2cc(-c3ccc(F)cc3)nn2)O[C@H]1CO | / | / | / | / | 1 | /
O=C1CN(C(=O)COC(=O)c2ccc([N+](=O)[O-])o2)c2ccccc2N1 | 1 | 0 | 3 | 23 | 39* | 5
COc1ccc(C(=O)/C=C\c2ccc(NC(=O)c3cccs3)cc2)cc1 | 0 | -3 | 1 | 0 | / | 48*
CCN(c1ccccc1)S(=O)(=O)c1ccc(C(=O)NC2CCN(Cc3ccccc3)CC2)cc1 | -2 | -6 | -5 | 1 | / | 48*
O=C(COC(=O)/C=C/c1ccco1)NCc1ccco1 | 3 | -1 | 8 | 5 | 60* | -1
O=C(c1ccccc1)n1nnc2ccccc21 | 1 | -1 | 96* | -1 | / | 1
COc1ccc2nc(C)cc(Nc3ccc(N4CCOCC4)cc3)c2c1 | -3 | -1 | -2 | 22 | / | 49*
Cc1nc(Nc2nc(-c3ccccc3)cc(=O)[nH]2)nc2ccccc12 | 0 | 4 | 0 | 0 | 0 | 103*
CC(C)OC(=O)c1c(NC(=O)C2CC=CCC2C(=O)O)sc2c1CCCCC2 (stereo unspecified) | 1 | 1 | -3 | 5 | 29 | 1
COCC(=O)N(C)C[C@H]1Oc2ncc(C#Cc3cccnc3)cc2C(=O)N([C@@H](C)CO)C[C@H]1C | / | / | / | / | -1 | /
Cc1coc2c1c(C)cc1oc(=O)c(CC(=O)NCCC(=O)O)c(C)c12 | 0 | 3 | -20 | -2 | 4 | -1
O=C(O)C1C2C=CC(C2)C1C(=O)NCc1cccs1 (stereo unspecified) | 0 | -1 | 4 | -1 | 45* | -3
CCc1cc2c(=O)oc(-c3ccccc3F)nc2s1 | 0 | -2 | 69* | -4 | 22 | 1
COc1ccc(CN(C)C[C@@H]2OCCCC[C@H](C)Oc3ccc(NC(=O)Nc4ccc(C(F)(F)F)cc4)cc3C(=O)N([C@H](C)CO)C[C@H]2C)cc1 | / | / | / | / | -5 | /
COC(=O)c1c(NC(C)=O)sc(C(=O)N2CCOCC2)c1C | -1 | -2 | 7 | 0 | 3 | 2
